The structures appear in SMILES notation. Results filed as inconclusive are left out. Calls of active or inactive are those of the source. Rule for the calls: active = hit-call score of the fitted dose curve at least 0.9, where 1 is the maximum; inconclusive = response in the unintended direction; inactive = score below 0.9.

The nature of this test: ATG_M_61_EcoTox2: Attagene TRANS-FACTORIAL EcoTox-2 HepG2 Assay for M61 Transcription Factor (Internal Marker). The protocol:
ATG_EcoTox2 is a cell-based, multiplexed assay created by modifying the existing Attagene TRANS-FACTORIAL system to include a panel of nuclear receptors from some or all the following species: human (Homo sapiens), african clawed frog (Xenopus laevis), rainbow trout (Oncorhynchus mykiss), japanese medaka (Oryzias latipes), and zebrafish (Danio rerio). The ECOTOX2-FACTORIAL format uses HepG2, a human liver cell line, with measurements taken at 24 hours after chemical dosing in a 24-well plate. ATG_M_61_EcoTox2 is one of 29 assay components calculated in the ATG_EcoTox2 assay. It is designed to make measurements of mRNA induction, a form of inducible reporter, as detected with fluorescence intensity signals by Reverse transcription polymerase chain reaction (RT-PCR) and Capillary electrophoresis technology.The assay endpoint ATG_M_61_EcoTox2 was analyzed in the positive analysis fitting direction relative to DMSO as the negative control and baseline of activity. Using a type of inducible reporter, measures of mRNA for gain-of-signal activity can be used to understand the background control at the transcription factor-level as they relate to the gene. Furthermore, this assay endpoint can be referred to as a secondary readout, because this assay has produced multiple assay endpoints where this one serves a background control function. To generalize the intended target to other relatable targets, this assay endpoint is annotated to the background measurement intended target family, where the subfamily is internal marker.
Human liver HepG2 cells are transiently transfected with multiple reporter transcription units (MRTUs) in 6-well plates using FuGene 6 reagent (Roche; 3 ml FuGene/1 mg DNA). The MRTU constructs are regulated by a cis-regulating element (promoter). Each RTU expresses a GAL4-UAS that regulates the transcription of a nearby target reporter gene sequence. A major difference between the CIS and TRANS system is that in CIS activities of endogenous TFs are measured, whereas the TRANS assay evaluates changes in activities of exogenous, chimeric NR-Gal4 proteins. […] At the end of 24 hour incubation, total RNA was isolated using TriZol reagent (Invitrogen). The isolated RNA is then reverse-transcribed using oligo(dT) primer and Mo-MLV reverse transcriptase (Invitrogen) with DNAse I (Ambion) treatment for 30 min. The one-tenth of the produced cDNA was amplified by PCR using Taq DNA polymerase (Invitrogen) and two reporter sequence-specific primers. […] The fragments were purified using Qiaquick PCR columns (Qiagen), analyzed on an ABI 3130xL genetic analyzer (Applied Biosystems) with peak positions identified by using a set of X-rhodamine (ROX)-labeled MapMarker1000 molecular weight standards (BioVentures). […]
On to `O=P(Oc1ccccc1)(Oc1ccccc1)Oc1ccccc1`, for which the call was inactive. For `O=C(O)C(F)(F)C(F)(F)C(F)(F)C(F)(F)C(F)(F)C(F)(F)C(F)(F)F` the value was “inactive”; for `CCCCOCN(C(=O)CCl)c1c(CC)cccc1CC`, “inactive”; for `O=S(=O)(O)C(F)(F)C(F)(F)C(F)(F)C(F)(F)C(F)(F)C(F)(F)F`, “inactive”.
